From PubChem BioAssay AID1662 (Broad Institute, 2009)
Hit rate of the full screen: of about 300,000 compounds, about 4,000 (1.3%) were called active. Shown is part of a subset that was picked to be rich in actives. Values without a mark were called inactive.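 Rule for the calls: active = mean replicate score, as percent of positive control median, at least 50; inconclusive = mean below 50 but one replicate at or above 50; inactive = mean and every replicate below 50.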

Assay: S. pyogenes SKKanGAS growth inhibitors in kanamycin, primary screen, streptokinase expression inhibitor project, SKKanGAS strain, BacTiter-Glo luminescence (AID 1662);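 note: strain carries kanamycin resistance gene driven by streptokinase promoter and grows in 40 µg/ml kanamycin; loss of luminescence reflects streptokinase promoter inhibition or plain growth inhibition; 0% = median of DMSO wells and 100% = positive control at its reference dose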
Conditions: 6 h, at 7.5 µM, hits give high values

SMILES | inhibition
COC(=O)N(c1ccc(OC)cc1)P1(=S)OCCC(C)O1 (stereo not given) | -2.38%
CCCCCn1c(=O)c(C(=O)NCc2ccccc2)c(O)c2ccccc21 | 86% (active)
O=c1[nH]c(=O)n(Cc2ccccc2)c(O)c1/C=N/Nc1c(F)c(F)c(F)c(F)c1F | 6.55%
CC1(C)C(c2ccccc2)=NC(c2cccnc2)=[N+]1[O-] | -22%
O=[N+]([O-])c1ccc(C2C3C(c4ccccc4)=NC4(CCCCC4)N32)cc1 (stereo not given) | 4.96%
COc1ccccc1OC(=O)c1ccc(C)c(S(=O)(=O)N2CCOCC2)c1 | 3.63%
Cc1cccc(NC(=O)OC2CN3CCC2CC3)c1 (stereo not given) | 0.418%
O=C(N/N=C/c1c(O)n(Cc2ccccc2)c(=O)[nH]c1=O)c1ccccc1 | 56.7% (active)
CCOP(=S)(OCC)SCOC(=O)NCC(=O)OC | 3.28%
O=C(N/N=C/c1c(O)n(C2CC2)c(=S)[nH]c1=O)c1ccccc1 | -1.33%
O=C(Cc1ccccc1)N1CCN(C2CCCCCC2)CC1 | 4.36%
COC(=O)C1=C(c2cc3ccccc3o2)C[C@@H]2CC[C@H]1N2C(=O)NC1CCCCC1 | 7.09%
CCCCCCCCCCCCn1ccc(=N)cc1 | 93.3% (active)
CCCCn1c(=O)c(C(=O)Nc2ccccc2Cl)c(O)c2ccccc21 | -1.86%
CCCCCn1c(=O)c(C(=O)NCc2ccccn2)c(O)c2ccccc21 | 6.78%
